Laboratory results as given in doi:10.1101/2024.03.05.583629.

Biological target: pT7_6His-AlfaTag-HOXD13 (human, UniProt P35453 263-343)
Test: PADIT-seq
Conditions: dsDNA, one strand shown

Sequence of pT7_6His-AlfaTag-HOXD13 (P35453 263-343): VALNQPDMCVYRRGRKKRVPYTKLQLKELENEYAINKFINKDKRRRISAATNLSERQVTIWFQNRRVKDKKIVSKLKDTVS

Which binding signal does the source give for “CTCGAGGATATCAAGATCTGGCCTCGGCCTTTTAACGGGAACCTCTAGCTAGCCGACTCACTATAGGGATAATCGCCCTGAGCAAAGACC” here?
The binding signal was 1.98 ± 0.0882 log2FC.

How did the binding signal turn out when “CTCGAGGATATCAAGATCTGGCCTCGGCGTTTTATAGGGAACCTCTAGCTAGCCGACTCACTATAGGGATAATCGCCCTGAGCAAAGACC” was run?
The binding signal was 3.33 ± 0.0804 log2FC.

“CTCGAGGATATCAAGATCTGGCCTCGGCGATGTAAAAGGAACCTCTAGCTAGCCGACTCACTATAGGGATAATCGCCCTGAGCAAAGACC” was tested. Which binding signal did it give?
Its binding signal is 0.79 ± 0.0749 log2FC.

“CTCGAGGATATCAAGATCTGGCCTCGGCCTTTTAGCAGGAACCTCTAGCTAGCCGACTCACTATAGGGATAATCGCCCTGAGCAAAGACC” was tested. Which binding signal did it give?
The binding signal was 0.506 ± 0.084 log2FC.

Which binding signal does the source give for “CTCGAGGATATCAAGATCTGGCCTCGGCCTTTTAGAAGGAACCTCTAGCTAGCCGACTCACTATAGGGATAATCGCCCTGAGCAAAGACC” here?
Its binding signal is 0.357 ± 0.088 log2FC.

How did the binding signal turn out when “CTCGAGGATATCAAGATCTGGCCTCGGCCTTTTACTAGGAACCTCTAGCTAGCCGACTCACTATAGGGATAATCGCCCTGAGCAAAGACC” was run?
Its binding signal is 3.01 ± 0.0725 log2FC.

For “CTCGAGGATATCAAGATCTGGCCTCGGCCGCTATCGCGGAACCTCTAGCTAGCCGACTCACTATAGGGATAATCGCCCTGAGCAAAGACC”, which binding signal is on record?
The binding signal was -0.806 ± 0.119 log2FC.

With “CTCGAGGATATCAAGATCTGGCCTCGGCATGGTAAAAGGAACCTCTAGCTAGCCGACTCACTATAGGGATAATCGCCCTGAGCAAAGACC” as the sequence, how does the binding signal read?
The binding signal was 1.03 ± 0.0704 log2FC.

With “CTCGAGGATATCAAGATCTGGCCTCGGCTTTTTAGTCGGAACCTCTAGCTAGCCGACTCACTATAGGGATAATCGCCCTGAGCAAAGACC” as the sequence, how does the binding signal read?
Its binding signal is -0.553 ± 0.126 log2FC.

“CTCGAGGATATCAAGATCTGGCCTCGGCATTTTAAGCGGAACCTCTAGCTAGCCGACTCACTATAGGGATAATCGCCCTGAGCAAAGACC” was tested. Which binding signal did it give?
The binding signal was 0.548 ± 0.1 log2FC.
